Assay results taken from ChEMBL document CHEMBL2218924, “A broad activity screen in support of a chemogenomic map for kinase signalling research and drug discovery” (Biochem J, 2013).

Columns and labels:
[1] = target: Death-associated protein kinase 1 (Homo sapiens) (UniProt P53355); settings: at 10 µM
[2] = target: T1, Serine/threonine-protein kinase DCLK2 (Homo sapiens) (UniProt Q8N568); settings: at 1 µM
T1 sequence (whole entry): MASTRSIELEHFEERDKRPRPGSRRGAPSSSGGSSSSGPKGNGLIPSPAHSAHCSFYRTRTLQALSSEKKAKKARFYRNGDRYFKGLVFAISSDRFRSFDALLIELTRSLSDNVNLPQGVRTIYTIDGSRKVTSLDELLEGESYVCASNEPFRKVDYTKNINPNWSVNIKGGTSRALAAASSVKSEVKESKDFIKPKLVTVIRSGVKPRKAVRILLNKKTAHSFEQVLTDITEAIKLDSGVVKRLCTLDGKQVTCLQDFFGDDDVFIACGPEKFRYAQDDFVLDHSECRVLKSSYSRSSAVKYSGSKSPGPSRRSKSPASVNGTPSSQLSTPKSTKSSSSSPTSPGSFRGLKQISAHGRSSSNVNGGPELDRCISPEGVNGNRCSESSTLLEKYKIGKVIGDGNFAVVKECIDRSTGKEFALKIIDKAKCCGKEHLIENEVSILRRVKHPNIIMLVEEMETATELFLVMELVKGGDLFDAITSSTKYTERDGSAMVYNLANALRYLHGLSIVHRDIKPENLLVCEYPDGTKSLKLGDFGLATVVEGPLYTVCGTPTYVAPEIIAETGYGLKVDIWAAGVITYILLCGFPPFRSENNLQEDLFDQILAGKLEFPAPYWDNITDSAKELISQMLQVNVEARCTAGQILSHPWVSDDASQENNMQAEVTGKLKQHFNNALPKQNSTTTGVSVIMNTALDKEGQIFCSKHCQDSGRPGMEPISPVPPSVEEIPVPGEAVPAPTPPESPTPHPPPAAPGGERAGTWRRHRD

[3] = target: T1, Serine/threonine-protein kinase DCLK2 (Homo sapiens); settings: at 10 µM
[4] = target: T2, Discoidin domain-containing receptor 2 (Homo sapiens) (UniProt Q16832); settings: at 1 µM
T2 sequence (whole entry): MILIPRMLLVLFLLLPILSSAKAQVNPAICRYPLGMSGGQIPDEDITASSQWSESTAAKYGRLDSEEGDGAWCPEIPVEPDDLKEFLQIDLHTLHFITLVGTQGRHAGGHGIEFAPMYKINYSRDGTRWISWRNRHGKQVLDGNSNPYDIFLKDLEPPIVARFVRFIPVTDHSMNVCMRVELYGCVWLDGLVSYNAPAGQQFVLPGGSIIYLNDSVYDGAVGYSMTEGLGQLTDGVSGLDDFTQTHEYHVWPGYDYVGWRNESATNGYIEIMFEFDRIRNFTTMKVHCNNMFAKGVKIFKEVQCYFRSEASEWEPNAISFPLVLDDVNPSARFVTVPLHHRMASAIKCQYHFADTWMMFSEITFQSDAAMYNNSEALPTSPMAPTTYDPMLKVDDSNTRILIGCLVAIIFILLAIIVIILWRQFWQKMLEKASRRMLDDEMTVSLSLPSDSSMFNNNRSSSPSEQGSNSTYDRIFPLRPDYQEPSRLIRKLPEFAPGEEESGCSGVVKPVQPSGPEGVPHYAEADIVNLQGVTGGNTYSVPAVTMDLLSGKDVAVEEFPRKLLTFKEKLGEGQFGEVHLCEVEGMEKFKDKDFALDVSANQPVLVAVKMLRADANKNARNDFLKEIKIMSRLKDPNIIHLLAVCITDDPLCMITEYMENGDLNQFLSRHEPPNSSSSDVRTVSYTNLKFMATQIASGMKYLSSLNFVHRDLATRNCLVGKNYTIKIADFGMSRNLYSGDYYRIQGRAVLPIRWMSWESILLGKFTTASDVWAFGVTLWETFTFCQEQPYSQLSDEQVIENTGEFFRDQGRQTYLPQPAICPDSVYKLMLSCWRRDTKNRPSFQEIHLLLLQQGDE

[5] = target: T2, Discoidin domain-containing receptor 2 (Homo sapiens); settings: at 10 µM
[6] = target: T3, Myotonin-protein kinase (Homo sapiens) (UniProt Q09013); settings: at 1 µM
T3 sequence (whole entry): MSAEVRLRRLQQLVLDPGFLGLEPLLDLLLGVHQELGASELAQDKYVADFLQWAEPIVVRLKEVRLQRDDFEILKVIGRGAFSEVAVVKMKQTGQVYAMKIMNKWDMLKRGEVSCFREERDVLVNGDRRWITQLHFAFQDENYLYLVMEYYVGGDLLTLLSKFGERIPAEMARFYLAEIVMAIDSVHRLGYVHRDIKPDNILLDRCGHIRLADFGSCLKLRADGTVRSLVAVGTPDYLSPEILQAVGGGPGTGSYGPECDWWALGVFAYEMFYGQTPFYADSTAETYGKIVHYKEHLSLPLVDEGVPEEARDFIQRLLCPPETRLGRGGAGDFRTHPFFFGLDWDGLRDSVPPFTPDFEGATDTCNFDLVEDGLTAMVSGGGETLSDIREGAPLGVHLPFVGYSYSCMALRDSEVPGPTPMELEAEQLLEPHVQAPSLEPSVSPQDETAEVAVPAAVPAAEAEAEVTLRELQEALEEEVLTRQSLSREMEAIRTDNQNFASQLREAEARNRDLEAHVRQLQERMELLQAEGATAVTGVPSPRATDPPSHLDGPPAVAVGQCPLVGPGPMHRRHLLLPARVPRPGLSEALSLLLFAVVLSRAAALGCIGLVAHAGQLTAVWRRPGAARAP

[7] = target: T3, Myotonin-protein kinase (Homo sapiens); settings: at 10 µM
[8] = target: T4, Ephrin type-A receptor 1 (Homo sapiens) (UniProt P21709); settings: at 1 µM
T4 sequence (whole entry): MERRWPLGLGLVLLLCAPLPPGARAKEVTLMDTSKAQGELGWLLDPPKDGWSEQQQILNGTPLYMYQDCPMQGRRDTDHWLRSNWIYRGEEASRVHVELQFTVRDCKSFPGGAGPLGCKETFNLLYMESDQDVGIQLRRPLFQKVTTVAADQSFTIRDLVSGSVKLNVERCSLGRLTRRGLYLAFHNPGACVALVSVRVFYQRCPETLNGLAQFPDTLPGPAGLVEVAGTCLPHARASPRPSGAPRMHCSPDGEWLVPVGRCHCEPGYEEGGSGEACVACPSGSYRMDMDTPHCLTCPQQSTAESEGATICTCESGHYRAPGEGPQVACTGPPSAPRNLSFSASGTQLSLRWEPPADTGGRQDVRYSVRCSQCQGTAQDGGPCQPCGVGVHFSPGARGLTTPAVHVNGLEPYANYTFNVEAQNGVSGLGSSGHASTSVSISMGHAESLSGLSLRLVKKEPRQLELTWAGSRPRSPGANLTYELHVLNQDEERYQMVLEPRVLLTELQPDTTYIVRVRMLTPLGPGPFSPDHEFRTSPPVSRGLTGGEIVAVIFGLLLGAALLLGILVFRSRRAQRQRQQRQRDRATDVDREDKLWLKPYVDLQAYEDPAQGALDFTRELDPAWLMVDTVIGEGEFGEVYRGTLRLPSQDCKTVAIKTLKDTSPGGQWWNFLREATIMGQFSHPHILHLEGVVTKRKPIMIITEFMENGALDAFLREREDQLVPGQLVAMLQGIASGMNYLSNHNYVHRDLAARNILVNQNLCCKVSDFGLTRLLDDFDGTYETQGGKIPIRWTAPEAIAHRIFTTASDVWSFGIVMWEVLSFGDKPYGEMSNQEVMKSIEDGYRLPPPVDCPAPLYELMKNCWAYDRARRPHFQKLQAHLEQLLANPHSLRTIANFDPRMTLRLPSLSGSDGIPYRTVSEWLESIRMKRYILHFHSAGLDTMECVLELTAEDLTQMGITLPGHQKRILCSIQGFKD

[9] = target: T4, Ephrin type-A receptor 1 (Homo sapiens); settings: at 10 µM
[10] = target: Ephrin type-A receptor 2 (Homo sapiens) (UniProt P29317); settings: at 1 µM
Sequence of Ephrin type-A receptor 2 (Homo sapiens) (P29317 whole entry): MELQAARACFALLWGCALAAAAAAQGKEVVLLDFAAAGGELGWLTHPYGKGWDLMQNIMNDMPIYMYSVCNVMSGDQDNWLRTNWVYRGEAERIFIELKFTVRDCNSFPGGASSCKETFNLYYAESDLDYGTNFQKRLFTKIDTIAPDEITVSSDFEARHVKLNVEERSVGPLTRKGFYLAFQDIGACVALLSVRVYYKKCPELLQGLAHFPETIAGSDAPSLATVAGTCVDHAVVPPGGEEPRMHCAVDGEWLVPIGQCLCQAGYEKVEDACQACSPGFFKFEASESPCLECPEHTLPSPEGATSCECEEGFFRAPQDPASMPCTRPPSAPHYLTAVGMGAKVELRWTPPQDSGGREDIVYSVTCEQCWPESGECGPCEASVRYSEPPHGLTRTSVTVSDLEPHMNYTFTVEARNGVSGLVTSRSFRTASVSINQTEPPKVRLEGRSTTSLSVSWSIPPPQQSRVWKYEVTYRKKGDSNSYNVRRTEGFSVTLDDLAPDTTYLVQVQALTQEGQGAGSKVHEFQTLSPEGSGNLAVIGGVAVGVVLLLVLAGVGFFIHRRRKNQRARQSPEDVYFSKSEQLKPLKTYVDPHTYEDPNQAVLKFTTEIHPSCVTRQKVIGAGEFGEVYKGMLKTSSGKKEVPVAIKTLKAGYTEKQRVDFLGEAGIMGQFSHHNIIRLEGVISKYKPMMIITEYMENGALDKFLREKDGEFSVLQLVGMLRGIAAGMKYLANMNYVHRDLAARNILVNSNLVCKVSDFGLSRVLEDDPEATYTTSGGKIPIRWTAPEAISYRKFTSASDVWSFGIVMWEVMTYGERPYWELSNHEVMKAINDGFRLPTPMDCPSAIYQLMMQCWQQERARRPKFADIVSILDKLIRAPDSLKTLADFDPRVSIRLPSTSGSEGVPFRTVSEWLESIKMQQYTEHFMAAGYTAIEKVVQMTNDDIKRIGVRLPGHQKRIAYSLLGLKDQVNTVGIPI

[11] = target: Ephrin type-A receptor 2 (Homo sapiens) (UniProt P29317); settings: at 10 µM
[12] = target: T5, Ephrin type-A receptor 3 (Homo sapiens) (UniProt P29320); settings: at 1 µM
T5 sequence (whole entry): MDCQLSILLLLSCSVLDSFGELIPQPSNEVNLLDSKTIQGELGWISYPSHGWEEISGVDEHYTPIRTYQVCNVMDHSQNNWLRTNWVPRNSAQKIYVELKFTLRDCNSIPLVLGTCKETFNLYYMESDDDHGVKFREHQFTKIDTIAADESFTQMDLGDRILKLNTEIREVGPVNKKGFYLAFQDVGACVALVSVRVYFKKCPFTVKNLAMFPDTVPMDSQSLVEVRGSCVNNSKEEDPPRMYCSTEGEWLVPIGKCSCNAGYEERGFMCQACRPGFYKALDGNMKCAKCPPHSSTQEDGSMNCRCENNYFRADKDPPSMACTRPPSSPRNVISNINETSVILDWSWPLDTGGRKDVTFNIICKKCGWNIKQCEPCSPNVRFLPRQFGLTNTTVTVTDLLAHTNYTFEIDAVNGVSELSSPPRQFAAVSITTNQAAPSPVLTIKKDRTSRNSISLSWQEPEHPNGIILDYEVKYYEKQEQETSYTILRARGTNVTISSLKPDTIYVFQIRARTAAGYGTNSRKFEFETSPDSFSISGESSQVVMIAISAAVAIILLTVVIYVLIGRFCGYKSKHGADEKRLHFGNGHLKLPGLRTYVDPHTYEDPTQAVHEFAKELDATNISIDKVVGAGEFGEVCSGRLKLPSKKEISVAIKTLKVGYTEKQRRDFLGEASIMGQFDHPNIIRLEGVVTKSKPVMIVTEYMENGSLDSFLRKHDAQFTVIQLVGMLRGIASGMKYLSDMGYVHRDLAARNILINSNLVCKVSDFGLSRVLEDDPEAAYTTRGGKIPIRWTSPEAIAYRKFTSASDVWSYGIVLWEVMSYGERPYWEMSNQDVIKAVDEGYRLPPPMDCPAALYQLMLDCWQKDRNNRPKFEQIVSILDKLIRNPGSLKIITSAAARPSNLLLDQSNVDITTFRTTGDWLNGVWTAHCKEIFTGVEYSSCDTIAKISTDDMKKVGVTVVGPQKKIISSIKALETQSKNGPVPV

[13] = target: Death-associated protein kinase 2 (Homo sapiens) (UniProt Q9UIK4); settings: at 1 µM
Sequence of Death-associated protein kinase 2 (Homo sapiens) (Q9UIK4 whole entry, looked up): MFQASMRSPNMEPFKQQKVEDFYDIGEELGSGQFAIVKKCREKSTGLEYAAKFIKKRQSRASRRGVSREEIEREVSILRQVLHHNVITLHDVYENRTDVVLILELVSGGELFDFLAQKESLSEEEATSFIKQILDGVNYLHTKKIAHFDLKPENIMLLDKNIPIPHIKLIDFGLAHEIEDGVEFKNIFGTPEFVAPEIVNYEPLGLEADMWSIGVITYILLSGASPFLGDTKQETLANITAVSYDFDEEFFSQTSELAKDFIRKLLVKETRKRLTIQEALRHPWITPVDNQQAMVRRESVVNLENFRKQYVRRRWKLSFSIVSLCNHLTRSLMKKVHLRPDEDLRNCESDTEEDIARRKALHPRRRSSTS

[14] = target: Death-associated protein kinase 2 (Homo sapiens) (UniProt Q9UIK4); settings: at 10 µM
[15] = target: T6, Serine/threonine-protein kinase 17A (Homo sapiens) (UniProt Q9UEE5); settings: at 1 µM
T6 sequence (whole entry): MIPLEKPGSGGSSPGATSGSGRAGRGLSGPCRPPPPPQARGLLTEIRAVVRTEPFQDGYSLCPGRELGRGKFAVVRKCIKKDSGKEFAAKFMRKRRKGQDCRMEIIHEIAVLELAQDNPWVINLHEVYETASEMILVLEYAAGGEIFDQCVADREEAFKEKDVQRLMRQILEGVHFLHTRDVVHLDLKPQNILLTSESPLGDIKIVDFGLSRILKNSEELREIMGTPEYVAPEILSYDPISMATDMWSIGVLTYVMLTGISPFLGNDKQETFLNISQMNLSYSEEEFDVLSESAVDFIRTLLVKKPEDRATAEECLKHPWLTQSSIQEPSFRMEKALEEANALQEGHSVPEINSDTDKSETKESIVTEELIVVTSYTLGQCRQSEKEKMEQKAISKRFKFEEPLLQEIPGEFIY

[16] = target: T6, Serine/threonine-protein kinase 17A (Homo sapiens); settings: at 10 µM
[17] = target: T7, Dual specificity tyrosine-phosphorylation-regulated kinase 2 (Homo sapiens) (UniProt Q92630); settings: at 1 µM
T7 sequence (whole entry): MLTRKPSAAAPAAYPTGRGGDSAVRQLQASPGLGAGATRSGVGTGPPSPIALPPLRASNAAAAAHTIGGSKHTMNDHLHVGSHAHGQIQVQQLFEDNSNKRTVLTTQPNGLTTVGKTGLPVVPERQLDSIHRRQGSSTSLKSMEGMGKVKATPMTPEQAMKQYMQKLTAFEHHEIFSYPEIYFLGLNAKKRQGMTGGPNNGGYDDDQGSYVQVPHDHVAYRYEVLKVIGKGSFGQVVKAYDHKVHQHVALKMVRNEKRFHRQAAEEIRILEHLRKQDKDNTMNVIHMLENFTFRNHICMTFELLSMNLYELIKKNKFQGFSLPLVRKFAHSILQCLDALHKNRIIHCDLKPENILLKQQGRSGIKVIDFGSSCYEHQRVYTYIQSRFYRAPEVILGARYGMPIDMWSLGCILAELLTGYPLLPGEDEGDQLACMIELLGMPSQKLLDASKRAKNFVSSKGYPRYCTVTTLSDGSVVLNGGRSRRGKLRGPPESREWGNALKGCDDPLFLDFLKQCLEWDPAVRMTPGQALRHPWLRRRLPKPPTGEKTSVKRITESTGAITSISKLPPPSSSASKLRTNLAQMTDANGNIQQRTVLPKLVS

[18] = target: T7, Dual specificity tyrosine-phosphorylation-regulated kinase 2 (Homo sapiens); settings: at 10 µM

Sequence of Death-associated protein kinase 1 (Homo sapiens) (P53355 whole entry, looked up): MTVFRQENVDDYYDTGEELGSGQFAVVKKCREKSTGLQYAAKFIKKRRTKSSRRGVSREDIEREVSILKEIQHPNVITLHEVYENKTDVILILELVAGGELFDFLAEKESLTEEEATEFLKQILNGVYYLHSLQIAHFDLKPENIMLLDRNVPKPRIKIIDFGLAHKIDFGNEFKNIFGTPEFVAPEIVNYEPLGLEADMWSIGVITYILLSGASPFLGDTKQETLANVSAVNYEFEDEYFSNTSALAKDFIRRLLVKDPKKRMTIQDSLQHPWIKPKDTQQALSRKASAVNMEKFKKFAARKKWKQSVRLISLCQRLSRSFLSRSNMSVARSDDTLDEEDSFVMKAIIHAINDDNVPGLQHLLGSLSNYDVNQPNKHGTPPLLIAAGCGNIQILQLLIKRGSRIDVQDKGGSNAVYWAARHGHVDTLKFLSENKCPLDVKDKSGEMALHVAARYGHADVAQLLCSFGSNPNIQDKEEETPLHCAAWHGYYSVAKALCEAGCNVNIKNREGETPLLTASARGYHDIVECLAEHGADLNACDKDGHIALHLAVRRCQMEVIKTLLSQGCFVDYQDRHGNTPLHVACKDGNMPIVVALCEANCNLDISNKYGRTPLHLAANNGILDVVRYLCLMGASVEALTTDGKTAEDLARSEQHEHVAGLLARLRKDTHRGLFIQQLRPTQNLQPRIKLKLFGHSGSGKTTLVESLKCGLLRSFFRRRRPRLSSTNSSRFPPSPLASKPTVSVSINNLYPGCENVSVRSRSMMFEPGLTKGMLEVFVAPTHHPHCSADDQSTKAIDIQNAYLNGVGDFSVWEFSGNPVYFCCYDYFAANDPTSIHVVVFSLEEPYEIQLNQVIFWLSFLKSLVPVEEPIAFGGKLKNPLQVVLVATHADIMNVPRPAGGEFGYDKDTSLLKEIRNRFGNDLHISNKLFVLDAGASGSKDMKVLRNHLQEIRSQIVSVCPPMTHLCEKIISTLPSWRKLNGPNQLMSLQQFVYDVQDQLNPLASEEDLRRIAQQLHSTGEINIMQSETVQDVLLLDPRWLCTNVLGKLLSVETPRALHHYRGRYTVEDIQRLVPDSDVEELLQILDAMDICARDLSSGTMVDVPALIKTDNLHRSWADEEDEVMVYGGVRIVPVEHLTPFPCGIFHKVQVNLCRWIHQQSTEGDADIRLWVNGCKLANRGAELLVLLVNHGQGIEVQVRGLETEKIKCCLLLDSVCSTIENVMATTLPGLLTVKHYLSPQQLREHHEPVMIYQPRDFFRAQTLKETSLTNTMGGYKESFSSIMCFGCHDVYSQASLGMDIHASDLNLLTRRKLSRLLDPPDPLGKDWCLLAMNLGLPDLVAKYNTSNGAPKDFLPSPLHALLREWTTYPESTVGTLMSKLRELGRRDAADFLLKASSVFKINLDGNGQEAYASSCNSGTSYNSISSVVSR

Row | SMILES | residual activity [1] | residual activity [2] | residual activity [3] | residual activity [4] | residual activity [5] | residual activity [6] | residual activity [7] | residual activity [8] | residual activity [9] | residual activity [10] | residual activity [11] | residual activity [12] | residual activity [13] | residual activity [14] | residual activity [15] | residual activity [16] | residual activity [17] | residual activity [18]
1 | COc1cc2nccc(Oc3ccc(NC(=O)Nc4cc(C)on4)c(Cl)c3)c2cc1OC | 69% | 99% | 104% | 1% | 0% | 100% | 148% | 10% | 6% | -3% | -3% | 1% |  |  |  |  |  | 
2 | CCN(CC)CCNC(=O)c1c(C)[nH]c(/C=C2\C(=O)Nc3ccc(Cl)cc32)c1C | 31% | 68% | 24% |  | 44% | 52% | 68% | 82% | 37% |  | 73% |  | 63% | 16% | 3% | 2% | 78% | 37%
3 | COc1cc2nccc(Oc3ccc(NC(=S)NC(=O)c4ccccc4C)cc3)c2cc1OC | 76% | 82% | 94% | 26% | 11% | 138% | 141% | 46% | 24% | 91% | 55% | 98% | 99% | 99% | 129% | 92% |  | 91%
